# Results filed as inconclusive are left out. A call without a number means that no potency is given here. The source made the active and inactive calls. The call rests on the fitted dose curve; in most records, active means well fitted curve in the direction sought with a large enough effect; inconclusive means small, poorly fitted or top-dose-only effect, or another doubt; inactive means no such curve, though single readings can be large; an effect the other way counts as inactive or inconclusive.
# Test: Primary redox qHTS assay for identification of artifact compounds. (AID 1845223)
# Conditions: Amplex Red/HRP redox cycling with DTT, fluorescence; series mostly up to 53.8 µM
# In short: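 Amplex Red (25 uM) and HRP (250 mU/mL) in HBSS, with compounds for 15 min, then 250 uM DTT for 30 min, room temperature, dark. Fluorescence 525/598 nm read; normalized to DMSO and 10 uM DA3003; Hill fit.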
SMILES,outcome,redox activity (% of DA3003)
CC(=O)Nc1cccc(-n2c(=O)n(C3CC3)c(=O)c3c(Nc4ccc(I)cc4F)n(C)c(=O)c(C)c32)c1,inactive,
Cc1cnc(CNC(=O)c2c(=O)c3ccc(N4CCCN(C)CC4)nc3n3c2sc2ccccc23)cn1,,-5.5% [at 11.5 µM] (inactive)
CCN(CCO)CCCOc1ccc2c(Nc3cc(CC(=O)Nc4cccc(F)c4)[nH]n3)ncnc2c1,inactive,
C[C@@H](NC(=O)c1ncnc(N)c1Cl)c1ncc(C(=O)Nc2cc(C(F)(F)F)c(Cl)cn2)s1,inactive,
CCC(=O)N1CCN(c2ccc(-n3c(=O)ccc4cnc5ccc(-c6cnc7ccccc7c6)cc5c43)cc2C(F)(F)F)CC1,,-10.4% [at 11.5 µM] (inactive)
CNC(=O)c1ccc2c(C(=Nc3cccc(CN(C)C)c3)c3ccccc3)c(O)[nH]c2c1,inactive,
O=C(CO)N1CCC(c2[nH]nc(-c3ccc(Cl)cc3)c2-c2ccncn2)CC1,inactive,
NC1(C(=O)N[C@@H](CCO)c2ccc(Cl)cc2)CCN(c2ncnc3[nH]ccc23)CC1,inactive,
O=C1C(c2c(O)[nH]c3ccccc23)=Nc2ccccc21,inactive,
CCc1cccc(CC)c1NC(=O)N1Cc2[nH]nc(NC(=O)c3ccc(N4CCN(C)CC4)cc3)c2C1,inactive,
COc1ccc(-c2cc3nccn3c(Nc3ncccc3C(N)=O)n2)cc1OC,inactive,
Cc1ccc2c(c1)C(=O)[C@]1(O)CCN(c3ccccc3)C1=N2,inactive,
CC1=C(C(=O)Nc2cc3cn[nH]c3cc2F)C(c2ccc(C(F)(F)F)cc2)CC(=O)N1 (centres undefined),inactive,
CCN1C[C@H](C)n2c(c(O)c3c(=O)n(Cc4ccc(F)c(Cl)c4)nc(C(=O)NC)c32)C1=O,inactive,
Cc1cc2c(cc1C1(c3ccc(C(=O)O)cn3)CC1)C(C)(C)CCC2(C)C,inactive,
CC(C)CNc1ccnc(NCc2csc(-c3ccccc3)n2)n1,inactive,
NS(=O)(=O)c1cc(Cl)c(Cl)c(S(N)(=O)=O)c1,inactive,
COc1cc2ncnc(Nc3cc(Br)c(O)c(Br)c3)c2cc1OC,inactive,
CN[C@@H](C)[C@H]1[C@H](O)C[C@@]2(C)[C@@H]3CC[C@H]4C(C)(C)[C@@H](NC)CC[C@@]45C[C@@]35CC[C@]12C,,-0.744% [at 11.5 µM] (inactive)
Cn1c(=O)c(-c2c(Cl)cccc2Cl)cc2cnc(Nc3cccc(C(=O)O)c3)nc21,inactive,
Cc1cnc(Nc2cccc(CN3CCOCC3)c2)nc1Nc1cccc(S(=O)(=O)NC(C)(C)C)c1,inactive,
c1cc(OCCN2CCCCC2)cc(-c2n[nH]c3ccc(-c4ncn[nH]4)cc23)c1,inactive,
O[C@@H](COc1cccc2ncccc12)CN1CCN(C2c3ccccc3[C@@H]3[C@H](c4ccccc42)C3(F)F)CC1 (some centres undefined),inactive,
CNc1nc(Nc2ccc(C(=O)N3CCOCC3)cc2OC)ncc1Cl,inactive,
Cc1cccc2c1CC[C@H](CN1CCC(c3c(Cl)cccc3Cl)CC1)C[C@@H]2O,inactive,
CC1(C)CC(=O)c2c(C(F)(F)F)nn(-c3ccc(C(N)=O)c(NC4CCC(O)CC4)c3)c2C1 (centres undefined),inactive,
Cc1csc(-c2nnc(Nc3ccc(Oc4ncccc4-c4ccnc(N)n4)cc3)c3ccccc23)c1,inactive,
COC(=O)N1CCN(Cc2cccc(NC(=O)Nc3ccc(C)nc3)c2F)CC1,inactive,

# Test: Quantitative High-Throughput drug screen in 47 multiple myeloma cell lines against the NCATS MIPE library collection: FR4_PLB cell viability assay (AID 1918924; further: nearly all actives have a fitted effect of over 35% in size; further: potency means the concentration at half of the fitted maximal effect)
# Conditions: FR4_PLB myeloma cells viability, CellTiter-Glo ATP, 48 h; series mostly up to 45.8 µM
# In short: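 CellTiter-Glo luminescence (ATP) after 48 h compound exposure, 37C/5% CO2; 500 cells/well; MIPE 4.0 approved/investigational drugs pinned in; DMSO = 100%, media only = 0% viability.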
row,SMILES,Potency
1,CC(=O)Nc1cccc(-n2c(=O)n(C3CC3)c(=O)c3c(Nc4ccc(I)cc4F)n(C)c(=O)c(C)c32)c1,0.743 µM (active)
2,Cc1cnc(CNC(=O)c2c(=O)c3ccc(N4CCCN(C)CC4)nc3n3c2sc2ccccc23)cn1,12.9 µM (active)
3,CCN(CCO)CCCOc1ccc2c(Nc3cc(CC(=O)Nc4cccc(F)c4)[nH]n3)ncnc2c1,inactive
4,CCC(=O)N1CCN(c2ccc(-n3c(=O)ccc4cnc5ccc(-c6cnc7ccccc7c6)cc5c43)cc2C(F)(F)F)CC1,0.0132 µM (active)
5,CNC(=O)c1ccc2c(C(=Nc3cccc(CN(C)C)c3)c3ccccc3)c(O)[nH]c2c1,inactive
6,O=C1C(c2c(O)[nH]c3ccccc23)=Nc2ccccc21,14.8 µM (active)
7,COc1ccc(-c2cc3nccn3c(Nc3ncccc3C(N)=O)n2)cc1OC,3.32 µM (active)
8,Cc1ccc2c(c1)C(=O)[C@]1(O)CCN(c3ccccc3)C1=N2,inactive
9,Cc1cc2c(cc1C1(c3ccc(C(=O)O)cn3)CC1)C(C)(C)CCC2(C)C,inactive
10,CC(C)CNc1ccnc(NCc2csc(-c3ccccc3)n2)n1,16.6 µM (active)
11,Cn1c(=O)c(-c2c(Cl)cccc2Cl)cc2cnc(Nc3cccc(C(=O)O)c3)nc21,5.26 µM (active)
12,Cc1cnc(Nc2cccc(CN3CCOCC3)c2)nc1Nc1cccc(S(=O)(=O)NC(C)(C)C)c1,14.8 µM (active)
13,O[C@@H](COc1cccc2ncccc12)CN1CCN(C2c3ccccc3[C@@H]3[C@H](c4ccccc42)C3(F)F)CC1 (some centres undefined),23.5 µM (active)
14,CNc1nc(Nc2ccc(C(=O)N3CCOCC3)cc2OC)ncc1Cl,inactive
15,OC[C@H]1O[C@@H](OCCc2ccc(O)cc2)[C@H](O)[C@@H](O)[C@H]1O,inactive
16,CC1(C)CC(=O)c2c(C(F)(F)F)nn(-c3ccc(C(N)=O)c(NC4CCC(O)CC4)c3)c2C1 (centres undefined),0.059 µM (active)

# Reference: PubChem BioAssay (NCATS)
